Screening results deposited in PubChem by several laboratories.
Only some compounds are listed: those with a hit (about 0.97% of all), similar ones and a draw of the others.
Beta2AR agonist = human beta-2 adrenergic receptor agonism by FAP. Am2.2-beta2AR cells, FAP receptor internalization, flow cytometry. response, % (test concentration not listed). actives 0.43% (n = 340,000). P07550;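 active = response above a set limit, near 3 SD of response in nonfluorescent compounds, cut at about 42% in these data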
TLR4 MyD88 comp = inhibitors of human TLR4-MyD88 binding. AID 861. HeLa CL3-4 TLR4/MyD88 BLA complementation, FRET ratio. actives 0.18% (n = 200,000). inhibition, % at 8.4 µM. O00206+Q99836; in the data active = inhibition above about 25%
A1 inh = inhibitors of the anti-apoptotic protein A1, read as caspase activation. MEF A1-2A-BIM cells, Caspase-Glo 3/7 luminescence, 3 h; percent of clofoctol response, vehicle zero. caspase activation, % (test concentration not listed). actives 0.066% (n = 330,000). AID 2462;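 active = over half of replicate activation scores above 10%, or exactly half above 10 with the replicate mean above 10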
TLR9-MyD88 block = inhibitors of human TLR9-MyD88 binding. AID 504734. Q9NR96+Q99836. inhibition, % at 4.98 µM. CHO BLA complementation TLR9-MyD88, CCF4 FRET ratio. actives 0.21% (n = 340,000);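 active = inhibition above the mean over all tested compounds plus 3 SD, cut at about 21% in these data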
NTR1 agonist = activates human neurotensin receptor 1. P30989. NTR1-U2OS beta-arrestin-GFP spot imaging, agonist mode. activation, % at 20 µM. actives 0.17% (n = 330,000);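 active = activation at or above 40% of the spot to cytoplasm intensity ratio, with at least 20 cells analyzed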
Target sequence (P30989 whole entry, looked up): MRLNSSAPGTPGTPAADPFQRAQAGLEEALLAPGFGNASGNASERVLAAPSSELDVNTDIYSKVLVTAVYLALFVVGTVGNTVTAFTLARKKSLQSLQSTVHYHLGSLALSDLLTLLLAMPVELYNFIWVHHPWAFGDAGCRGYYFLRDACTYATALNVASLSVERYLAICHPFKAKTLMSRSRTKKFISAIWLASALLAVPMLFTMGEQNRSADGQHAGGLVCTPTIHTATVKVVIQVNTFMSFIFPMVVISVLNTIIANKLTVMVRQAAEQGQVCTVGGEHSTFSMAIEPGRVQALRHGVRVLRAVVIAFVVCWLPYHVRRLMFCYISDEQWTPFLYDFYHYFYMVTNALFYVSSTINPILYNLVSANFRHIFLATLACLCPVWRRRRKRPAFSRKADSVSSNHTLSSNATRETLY
NOD2-RIPK2 inh = NOD2-RIPK2 protein interaction inhibition. O43353. actives 0.38% (n = 360,000). inhibition, % at 4.98 µM. CHO BLA complementation NOD2-RIPK2, CCF4 ratio; in the data active = inhibition above about 21%
TLR9-MyD88 conf = TLR9-MyD88 interaction inhibition, confirmation; CHO TLR9/MyD88 BLA complementation, CCF4 FRET ratio; AID 540250; inhibition, % at 4.98 µM; shares compounds with TLR9-MyD88 block; actives 51% (n = 680);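 active = mean inhibition across three repeats above about 21% taken from the earlier screen, limit read from the data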;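 also: blue over green emission ratio reports constitutive TLR9 MyD88 association via BLA complementation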
BLA counter = non-selective beta-lactamase inhibitors in TLR9-MyD88 counter-screen; shares compounds with TLR9-MyD88 block; CHO-BLA cells, CCF4 FRET ratio, BLA reporter; inhibition, % at 4.98 µM; actives 7% (n = 680); AID 540251;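 active = mean inhibition above a 50% cutoff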;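 also: counterscreen of TLR9-MyD88 hits on CMV-driven BLA in CHO-K1 cells; higher means less blue over green ratio so more BLA blockade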
TLR9 CHO cytotox = CHO cell toxicity counter-screen for TLR9-MyD88 inhibitors; actives 39% (n = 680); inhibition, % at 4.98 µM; TLR9-MyD88 CHO cells cytotoxicity, luminescence; shares compounds with TLR9-MyD88 block; AID 588336; in the data active = inhibition above about 11%
A number is an active result; 0 = inactive; - = not tested or not shown.

SMILES | Beta2AR agonist | TLR4 MyD88 comp | A1 inh | TLR9-MyD88 block | NTR1 agonist | NOD2-RIPK2 inh | TLR9-MyD88 conf | BLA counter | TLR9 CHO cytotox
CCOc1ccc(CCN2C(=O)C(=O)N([C@H](CCCN(C)Cc3ccccc3)CNCc3ccccc3)C[C@@H]2C(C)C)cc1 | - | - | - | - | 0 | - | - | - | -
CCOC(=O)c1ccc(N/C=C\C(=O)c2cccc(OC)c2)cc1 | 0 | 0 | 0 | 0 | 0 | 0 | - | - | -
CCOC(=O)c1c(C)nc2sc(C(=O)Nc3ccccc3)c(N)c2c1-c1ccc(OC)cc1 | 0 | 0 | 0 | 30.7 | 0 | 0 | 0 | 0 | 14.6
Cc1cc(C)c2nc(NNC(=O)c3ccc(S(=O)(=O)N4CCCC(C)C4)cc3)sc2c1 (stereo not given) | 0 | 0 | 0 | 0 | 0 | 0 | - | - | -
Cn1cccc1C1C=C(c2ccc(C(C)(C)C)cc2)Nc2ncnn21 (stereo not given) | 0 | - | 0 | 0 | 0 | 0 | - | - | -
CNC(=O)Nc1cccc(NC(=O)NC)n1 | 0 | 0 | 0 | 0 | 0 | 0 | - | - | -
CCOC(=O)CCS(=O)(=O)c1nc(-c2ccccc2)cc(C(F)(F)F)n1 | 60.3 | 0 | 9.7 | 32.9 | 0 | 69.3 | 39.4 | 0 | 96.6
O=C(Nc1nc2ccccc2s1)c1cccc(S(=O)(=O)N2CCc3ccccc32)c1 | 0 | - | 0 | 0 | 0 | 0 | - | - | -
CCC(c1nc2ccccc2[nH]1)n1c(-c2cccnc2)nc2ccccc21 (stereo not given) | - | - | - | - | - | 0 | - | - | -
C/C(=N/Nc1ccc([N+](=O)[O-])cc1)c1c[nH]c2ccccc12 | 0 | - | 0 | 37.3 | 0 | 0 | 24.3 | 0 | 0
CCN(C[C@H]1N[C@@](CC)(C(=O)OC)[C@H]2C(=O)N(Cc3ccccc3)C(=O)[C@@H]12)C(=O)c1ccc(C(C)(C)C)cc1 | 0 | - | - | 45.3 | 0 | 0 | 0 | 0 | 52.0
CCCCN1C(=O)C(CC(=O)NCc2cccs2)CC(C(=O)N(C(C)C)C(C)C)=C1C (stereo not given) | - | - | - | 0 | - | 0 | - | - | -
Cc1ccc(-n2nc3c(c2NC(=O)c2c(F)cccc2Cl)CS(=O)(=O)C3)cc1C | 0 | - | 0 | 22.0 | 0 | 0 | 0 | 0 | 0
CCc1ccc(/C=C2/C(=O)N(c3ccccc3)C(=S)N2CC(=O)OC)s1 | 0 | 0 | 0 | 29.0 | 0 | 0 | 0 | 0 | 0
COc1ccc2oc(=O)c(-c3nnc(N)s3)cc2c1 | 0 | 0 | 0 | 21.1 | 0 | 0 | 0 | 0 | 0
CCOC(=O)CS(=O)(=O)c1nc(-c2ccc(F)cc2)cc(C(F)(F)F)n1 | 103.6 | 0 | 0 | 42.1 | 0 | 69.5 | 37.0 | 0 | 99.4
Nc1c(C(=O)Nc2ccc(F)cc2)sc2nc(-c3ccco3)ccc12 | 0 | 0 | 0 | 0 | 0 | 0 | - | - | -
COc1ccc(C2CC(c3ccncc3)=NN2c2ccc(S(N)(=O)=O)cc2)cc1 (stereo not given) | 0 | - | - | 0 | 0 | 36.7 | 0 | 0 | 15.9
CN1CCN(c2nc(-c3ccccc3)c3cc(Cl)ccc3n2)CC1 | 0 | 0 | 0 | 0 | 0 | 0 | - | - | -
CSc1nnc(NC(=O)c2nc(S(=O)(=O)Cc3ccccc3)ncc2Cl)s1 | 0 | - | - | 0 | 0 | 0 | - | - | -
CCN(CC)C(=O)Oc1ccc2c(c1)O/C(=C\c1ccco1)C2=O | 0 | - | 0 | 0 | 0 | 0 | - | - | -
Cc1c(Cc2ccccc2)c(=O)[nH]c(=O)n1C | 0 | - | - | 0 | - | 0 | - | - | -
O=C(N/N=C/c1c(O)n(-c2ccc(Cl)cn2)c(=O)c2ccccc12)c1ccncc1 | 0 | 0 | 0 | 21.1 | 0 | 0 | 0 | 0 | 0
CC(C)(C)c1ccc(C2=CC(c3ccccc3F)n3ncnc3N2)cc1 (stereo not given) | 0 | - | 0 | 22.2 | 0 | 0 | 0 | 0 | 0
O=[N+]([O-])c1ccc(Sc2cccc[n+]2[O-])c2nonc12 | 0 | - | - | 55.4 | - | 88.8 | 59.0 | 0 | 100.9
SMILES | Beta2AR agonist | TLR4 MyD88 comp | A1 inh | TLR9-MyD88 block | NTR1 agonist | NOD2-RIPK2 inh | TLR9-MyD88 conf | BLA counter | TLR9 CHO cytotox
O=C(Nc1nc2c(s1)CN(Cc1ccccc1)CC2)c1cccc(S(=O)(=O)N2CCc3ccccc32)c1 | 0 | 0 | 0 | 28.3 | 0 | 0 | 0 | 0 | 0
CCOC(=O)c1c(NC(=O)CSc2nnc(-c3ccc(Cl)cc3)o2)sc2c1CCC2 | 0 | - | 0 | 0 | 0 | 0 | - | - | -
CCOC(=O)C1=NN(c2ccc(C)cc2)C2(S1)SC(C(C)=O)=C(C)N2c1ccccc1 (stereo not given) | 0 | 0 | 0 | 0 | 0 | 0 | - | - | -
COCCN(C(=O)Cc1cccs1)C(C(=O)NCc1ccc(OC)cc1)c1ccc(OC)cc1 (stereo not given) | 0 | 0 | 0 | 0 | 0 | 0 | - | - | -
COc1cccc2c(Cl)c(CCCl)c(C)nc12 | 0 | 0 | 0 | 0 | 0 | 0 | - | - | -
O=C(N/N=C\c1c(O)ccc2ccccc12)c1cncc(Br)c1 | 0 | - | 0 | 22.5 | 0 | 0 | 0 | 0 | 60.0
Cc1cccc(NC(=O)CCN2C(=O)c3ccccc3S2(=O)=O)c1C | 0 | - | 0 | 21.4 | 0 | 0 | 0 | 0 | 0
CCOC(=O)c1nc(C)sc1-c1ccnn1S(=O)(=O)c1ccc(Cl)cc1Cl | 0 | - | 0 | 0 | 0 | 0 | - | - | -
Cc1ccc2c(c1)cc(CN(Cc1ccco1)C(=O)COc1ccccc1)c1nnnn12 | 0 | 0 | 0 | 0 | 0 | 0 | - | - | -
CSc1ccc(/C=N/n2c(COc3ccccc3)n[nH]c2=S)cc1 | 0 | - | 0 | 22.0 | 0 | 0 | 0 | 0 | 0
COc1ccc(/C=C/C(=O)N(C(C)C)C(C)C)cc1Br | 0 | 0 | 0 | 0 | 0 | 0 | - | - | -
C=CCCCCCCCCc1nc(SCC(=O)O)n[nH]1 | 0 | - | 0 | 31.9 | 0 | 0 | 0 | 0 | 0
Cc1ccc(S(=O)(=O)N2CCCC(C(=O)NC3CC3)C2)cc1 (stereo not given) | 0 | - | 0 | 0 | 0 | 0 | - | - | -
Nc1c(C(=O)Nc2nccs2)sc2nc(-c3cccs3)cc(C(F)(F)F)c12 | 0 | 0 | 0 | 21.7 | 0 | 0 | 0 | 0 | 0
C/C(=N/Nc1ccc([N+](=O)[O-])cc1)c1ccc(C)cc1C | 0 | 0 | 0 | 21.5 | 0 | 0 | 0 | 0 | 0
CCOC(=O)c1c(C)n(C)c2c1cc(OC(C)=O)c1ccccc12 | 0 | - | 0 | 0 | 0 | 0 | - | - | -
O=C1C=CC(=O)N1CCCCCCCCCCN1C(=O)C=CC1=O | 0 | - | - | 42.3 | - | 0 | 55.9 | 0 | 96.0
CCc1ccc(OCC(=O)N/N=C(\C)c2ccc(OC(F)F)cc2)cc1 | 0 | 0 | 0 | 21.2 | 0 | 0 | 0 | 0 | 0
CCOc1ccccc1OCCCC(=O)N1CCN(S(=O)(=O)c2ccc(Cl)cc2)CC1 | 0 | - | 0 | 0 | - | 0 | - | - | -
Cc1nn(-c2ccccc2)c(Cl)c1C(=O)NCC(C)C | 0 | 0 | 0 | 0 | 0 | 0 | - | - | -
COc1cccc(C2CC(=O)Nc3c2c(=O)n(C)c(=O)n3C)c1OC (stereo not given) | 0 | 0 | 0 | 24.1 | 0 | 0 | 0 | 0 | 0
